Tgondii IFNg – T. gondii growth inhibition with IFN-gamma, primary screen, cell-based. Toxoplasma gondii growth in IFN-gamma-treated host cells; hits give low values. activity change, negative = inhibition, % (concentration not given with the values). 3.8% of 69,000 active; in the data active means activity change below about -70%, passing the limit was not always enough;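 further: host cells are HeLa cells infected with Toxoplasma gondii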
Each line names hits and unclear results; the compound was inactive in the other large screens; ! = repeats disagree. Only a selection was taken, and hits are over-represented in it overall.

Cc1ccccc1Nc1nnc(-c2ccccc2)c(-c2ccccc2)n1	none
CCc1ccc(S(=O)(=O)N2CCc3nc(-c4ccc(OC)cc4)sc3C2)cc1	none
Cc1nc(NCC2CC2)nc2c1COCC21CCN(C(=O)C2CC2)C1 (stereo not given)	none
Cc1cc(C)c2cc(C(=O)Nc3ccc(OC(F)(F)F)cc3)[nH]c2c1	none
Cc1nn(-c2ccc(F)cc2F)c(=O)c2nc(-c3ccccc3)sc12	none
COc1cccc(CNC(=O)c2nnn(Cc3nc(-c4ccc(C)cc4)oc3C)c2C)c1	Tgondii IFNg -96.1
CC(C)CN1C[C@@H]2CN(S(=O)(=O)c3cccs3)C[C@H]2C1=O	none
O=C(CCC(=O)c1cccs1)c1cccs1	none
CC(C)N1CCCn2c(nc(CNC(=O)c3nccn3C)cc2=O)C1	none
CCCCN1CCN(Cc2ncccc2C(=O)O)CC1	none
CCCCOc1ccc(CC(=O)NO)cc1	Tgondii IFNg -100!
C=C(C)[C@@H]1CC=C(CN2CCC3(CC2)C(=O)N(CC)C(=O)N3CCC(C)C)CC1	none
O=C(C[C@H]1OC[C@H]2CN(Cc3ccccc3F)CC[C@@H]21)N1CCCO1	none
C[C@H](CO)N1C[C@H](C)[C@H](CN(C)CC2CCCCC2)OCc2cnnn2CCCC1=O	none
O=S(=O)(c1ccc(F)cc1)N1CCCc2ccccc21	none
CO[C@H]1CN(C)C(=O)c2cc(NC(=O)c3nc4ccccc4s3)ccc2OC[C@@H](C)NC[C@H]1C	none
Cc1ccc(S(=O)(=O)Cc2nc(-c3ccc(C(=O)NCc4cccnc4)cc3)oc2C)cc1	Tgondii IFNg -113!
CN1CCCCC1CCNC(=O)c1ccc(-c2cccc3ncccc23)nc1 (stereo not given)	none
CC(C)c1ccc(S(=O)(=O)N2CCC3(CC2)NCCN=C3NCc2ccccc2)cc1	none
O=C(CN1CCCC1Cn1cccn1)Nc1nc2c(s1)CCCC2 (stereo not given)	Tgondii IFNg -78
Cc1nnsc1C(=O)OCCN(C)c1ccc(C#N)cn1	none
COc1ccc(Cc2ncc3c(n2)CN(C(=O)[C@@H](O)c2ccccc2)C3)cc1	none
CN1CC2(CCCN(Cc3nnc(-c4ccccc4)o3)CC2)OC1=O (stereo not given)	none
COc1ccc(CNC2(c3ccccc3F)CCCC2)cc1Cn1nc(C)cc1C	none
CCN1CCC2(CN(C(=O)N(C)C)CC23CCN(C(=O)Cc2ccsc2)CC3)C1=O (stereo not given)	none
Cc1ccccc1NC(=O)CC(=O)N1CCCC1Cn1cccn1 (stereo not given)	none
CCOc1cc(C(F)(F)F)c(C(=O)N(CC)c2ccc(Cl)cc2)cn1	none
COc1ccccc1/C=C/CN1CCNC(C(=O)N2CCCC2)C1 (stereo not given)	none
Cc1oc(-c2ccc(NC(=O)c3cc(F)ccc3Cl)cc2)nc1Cn1cccn1	Tgondii IFNg -92
CN(c1ncccn1)C1COC2(CCCN(c3ncccn3)C2)C1 (stereo not given)	none
Cc1ncc(C(=O)NCCOc2ccccc2F)c(C)n1	none
CC(C)CCN1C[C@@H]2N(c3ncccn3)CCC[C@@]2(C(=O)NCC2CC2)C1	none
Cn1cc(C2CCCCCN2S(=O)(=O)c2ccc(F)cc2)cn1 (stereo not given)	none
C[C@H](CO)N1C[C@H](C)[C@H](CN(C)Cc2ccccc2C(=O)O)Oc2cc(-c3ccc(F)cc3)ccc2S1(=O)=O	none
O=C(O)C1CC(N2CCCC2)CCN1C(=O)Cc1cccs1 (stereo not given)	none
Cc1ccc2cccc(NS(=O)(=O)c3cn(C)nc3C)c2n1	none
Cc1cc2cc(NC(=O)CCC3C(=O)Nc4ccccc43)cc(Cl)c2o1 (stereo not given)	none
CC(C)c1ccc(NS(=O)(=O)c2cc3c4c(c2)CCC(=O)N4CCC3)cc1	none
O=C(c1cccs1)N1N=C(c2ccc(Cl)cc2)CC1(O)C(F)(F)F (stereo not given)	Tgondii IFNg -97
Cc1cccc(C(=O)N2CCc3c([nH]c4ccccc34)C2c2cccc(C)c2)c1 (stereo not given)	none
Cc1ccc(-c2cc(NC3CCCC3)nc3[nH]ccc23)c(N)n1	none
NC(N)=NCCNS(=O)(=O)c1cccc2cnccc12	none
C=CC(=O)Nc1cccc(Nc2nc(Nc3ccc(OCCOC)cc3)ncc2F)c1	none
Cc1ccc(C(=O)Nc2ccc(-n3nc(C(F)(F)F)cc3-c3cccs3)cc2)cc1	none
O=C(CCCCCCC(=O)Nc1ccccc1)NO	Tgondii IFNg -84!
N#Cc1cccc(-c2ccc(C3[C@@H]4CN(C(=O)c5ccc6c(c5)OCO6)C[C@H]3N4)cc2)c1 (stereo not given in full)	Tgondii IFNg -75!
COc1nc(Nc2ccccc2)nc(OC)n1	Tgondii IFNg -116
CC(=O)NCCc1csc(-c2ccc(F)cc2)n1	none
Cc1cc2cc(NC(=O)c3ccc(-n4cnnc4)cc3)cc(Cl)c2o1	none
CC(=O)O[C@H]1C(=O)[C@@]2(C)C([C@H](OC(=O)c3ccccc3)[C@]3(O)C[C@H](OC(=O)[C@H](O)[C@@H](NC(=O)c4ccccc4)c4ccccc4)C(C)=C1C3(C)C)[C@]1(OC(C)=O)CO[C@@H]1C[C@@H]2O (stereo not given in full)	Tgondii IFNg -79
CCCc1cc(=O)n2[nH]c(C(F)(F)F)c(-c3ccc(OC)cc3)c2n1	none
CCOc1ccc(-c2nc3c(s2)CN(S(=O)(=O)c2ccc(F)cc2F)CC3)cc1	none
CCc1ccc(CN(Cc2ccncc2)Cc2ccc(F)cc2)nc1	none
O=C(c1c(F)cccc1F)N1CCOC(c2ccc(Cl)cc2)C1 (stereo not given)	Tgondii IFNg -79
O=C(C1COCCO1)N1CCc2onc(-c3cccc4ccccc34)c2C1 (stereo not given)	none
Cc1cccnc1N1CCN(C(=O)c2cn(CC3CCCNC3)nn2)CC1 (stereo not given)	none
COCCN1C(=O)C[C@H]2[C@H]1CCN2S(=O)(=O)c1ccc(F)cc1	none
O=C(c1ccc(OCCN2CCCCC2)cc1)c1c(-c2ccc(O)cc2)sc2cc(O)ccc12	none
Cc1cccc(S(=O)(=O)N2CCC(c3nc(C(=O)N4CCCC4)c(C)o3)CC2)c1	none
CCOc1ccc(-c2nc3c(s2)CN(S(=O)(=O)c2cccc(Cl)c2C)CC3)cc1	none
CCc1ccc(CNC(=O)Cn2ncc3c(N4CCOCC4)ncnc32)cc1	none
C[C@H](CO)N1C[C@H](C)[C@H](CN(C)CC2CC2)OCCCC[C@H](C)Oc2ccc(NC(=O)c3ccccc3)cc2C1=O	Tgondii IFNg -83
CN1CCCN(CC2(O)CCNC2)CC1 (stereo not given)	Tgondii IFNg -94
COc1ccc(Oc2ccc(C(=O)NCCc3ccccn3)cc2)cc1	none
Cc1cnn(Cc2nc(-c3ccc(NC(=O)c4cccc(F)c4)cc3)oc2C)c1	Tgondii IFNg -75
CC(=O)N1CCC(N(C)Cc2nc(CC(C)C)no2)CC1	none
CCc1ccc(Nc2nc(C(=O)NCCOC)nc3ccccc23)cc1	none
Cc1ccc2[nH]c3c(=O)n(CCc4cnc[nH]4)cnc3c2c1	none
Cc1ccc(S(=O)(=O)Nc2ccc3c(c2)C(=O)N([C@@H](C)CO)C[C@@H](C)[C@@H](CN(C)Cc2ccc(C(F)(F)F)cc2)O3)cc1	none
CCCCCCCCCCCC1C(=O)C(=O)CC(=O)C1=O	Tgondii IFNg -82!
COc1ccc2[nH]c(=O)c(CNc3ccc(-c4nc5ccc(C)cc5[nH]4)cc3)cc2c1	none
CCS(=O)(=O)N1CCC2(CC(Nc3cnccn3)CO2)C1 (stereo not given)	none
N#Cc1cccc(-c2ccc(C3[C@@H]4CN(C(=O)Cc5ccncc5)C[C@H]3N4)cc2)c1 (stereo not given in full)	none
Cc1nn(Cc2cccc3ccccc23)c(C)c1NC(=O)COc1ccc(F)cc1	none
